Bioassay records from PubChem BioAssay.
Luciferase inh: blocks purified firefly luciferase enzyme activity; purified P. pyralis luciferase, luminescence, biochemical; Potency, µM (top dose mostly 115 µM), usual class: inhibitors; 2.5% of 76,000 active; AID 1347043; also: nearly all actives have a fitted effect of over 65% in size
Target sequence (P08659 whole entry, looked up): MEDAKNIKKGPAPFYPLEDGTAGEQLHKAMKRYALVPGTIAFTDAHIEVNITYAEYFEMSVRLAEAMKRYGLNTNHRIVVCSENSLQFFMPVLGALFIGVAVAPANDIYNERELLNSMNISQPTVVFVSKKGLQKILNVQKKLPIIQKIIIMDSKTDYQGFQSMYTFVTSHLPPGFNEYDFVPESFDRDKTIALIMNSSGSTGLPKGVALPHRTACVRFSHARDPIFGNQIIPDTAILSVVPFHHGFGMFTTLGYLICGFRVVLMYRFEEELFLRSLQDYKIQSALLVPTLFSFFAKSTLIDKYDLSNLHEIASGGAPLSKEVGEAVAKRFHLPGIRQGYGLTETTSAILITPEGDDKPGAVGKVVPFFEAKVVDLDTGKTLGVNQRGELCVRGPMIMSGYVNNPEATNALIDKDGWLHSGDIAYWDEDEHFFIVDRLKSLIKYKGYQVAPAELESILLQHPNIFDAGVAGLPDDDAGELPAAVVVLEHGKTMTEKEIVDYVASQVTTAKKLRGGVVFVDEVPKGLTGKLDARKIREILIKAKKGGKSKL
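Purified P. pyralis luciferase (10nM final) in 50mM Tris acetate pH 7.5, 10mM Mg acetate, 0.01% Tween-20, 0.05% BSA with 10uM D-luciferin and 10uM ATP. Compounds titrated qHTS. Luminescence imaged on CCD.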
NPR1 antag: human Npr1 receptor antagonism | 1.6% of 76,000 active | HEK293 hNpr1 GloSensor cGMP, ANP-stimulated luminescence | Potency, µM (doses to about 46.3 µM), inactives show at the highest dose activity change, negative = inhibition, actives largely listed as inhibitors | AID 1347048 | P16066; calls by dose curve; also: nearly all actives have a fitted effect of over 60% in size
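HEK293 cells stably expressing human Npr1 and cGMP GloSensor pGS-40F, loaded 2 h with 2% GloSensor reagent, given compound 30 min at room temperature. Luminescence read before and 20 min after 0.1 nM hNppA.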
3T3 cytotox: NIH 3T3 cell cytotoxicity; 4.3% of 94,000 active; NIH 3T3 viability, CellTiter-Glo ATP luminescence, 48-72 h; Potency, µM (titrated, usually from 96.7 µM), for the others: at the top dose activity change, negative = cytotoxicity, most hits filed as inhibitors; also: nearly all actives have a fitted effect of over 55% in size
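Cells were seeded at 400 per well, treated with pin-transferred compound, and kept 48 or 72 hr at 37 °C before CellTiter-Glo addition and luminescence imaging of cellular ATP.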
HEK293 tox: kills HEK 293 cells. AID 1345083. HEK 293 viability, ATP luminescence (CellTiter-Glo), 48-72 h. Potency, µM (titrated, usually from 115 µM), for the others: at the top dose activity change, negative = cytotoxicity, most hits filed as inhibitors. 6.6% of 94,000 active; also: nearly all actives have a fitted effect of over 60% in size
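Cytotoxicity was scored by loss of ATP-coupled luminescence (CellTiter-Glo) in HEK 293 cells. Compound treatment ran 48 or 72 hr at 37 degree Celsius, 5% CO2, 95% humidity.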
Starred values were filed as active, the others as inactive; [ ] = remark or other dose. Hits are enriched below; roughly 11% of the tested compounds scored in any of these assays. Unless noted, calls follow the shape of the dose curve; as a rule, active = well fitted curve in the direction sought with a large enough effect; inconclusive = small, poorly fitted or top-dose-only effect, or another doubt; inactive = no such curve, though single readings can be large; an effect the other way counts as inactive or inconclusive. % is scaled to controls: 0 for no effect and ±100 for the full control effect; potency is read from the fitted curve at half-maximal effect.

Results for COc1ccc(Cn2c3c(c(=O)n2Cc2ccccc2)CCN(C(=O)c2cocn2)C3)cc1 ?
Luciferase inh: inactive; NPR1 antag: 7.9%; 3T3 cytotox: 25.1µM*; HEK293 tox: inactive

How did COc1ccccc1CN1Cc2[nH]cnc2C[C@H]1c1nc(-c2cccc(C)c2)no1 do in these assays?
Luciferase inh: inactive; NPR1 antag: -26.2%[70.6 µM]; 3T3 cytotox: 70.8µM*; HEK293 tox: 63.1µM*

How did Cc1ccc(C2Cn3nnc(C(=O)N4CCC(C(=O)NCc5cc(F)ccc5F)CC4)c3CO2)cc1 (centres undefined) do in these assays?
Luciferase inh: 35.5µM*; NPR1 antag: -2.3%; 3T3 cytotox: -13.1%; HEK293 tox: -21.3%

What do the screens show for `CCOC(=O)C1CCN(C(=O)c2cc(-c3ccc(F)cc3)c3nncn3n2)CC1`?
3T3 cytotox: inconclusive; HEK293 tox: -27.6%

Results for COc1cccc(Nc2cccc(CN3CCCC(C)(NC(C)=O)C3)c2)c1 (centres undefined) ?
Luciferase inh: inactive; NPR1 antag: 3.5%[70.6 µM]; 3T3 cytotox: inconclusive; HEK293 tox: inconclusive

What do the screens show for `N#Cc1cccc(CN2CCOC[C@H]2c2ncc(-c3ccc(C(F)(F)F)cc3)[nH]2)c1`?
Luciferase inh: inactive; NPR1 antag: inconclusive; 3T3 cytotox: inconclusive; HEK293 tox: 89.1µM*

What do the screens show for `COCCNC(=O)c1nc(-c2c(C)cccc2C)c2ccccn12`?
Luciferase inh: inactive; NPR1 antag: -0.6%[70.6 µM]; 3T3 cytotox: inconclusive; HEK293 tox: 35.5µM*

How did COc1ccc([C@H]2C[C@@H](O)[C@@H](O)[C@@H]2NCc2cn(C)c3ccccc23)cc1 do in these assays?
Luciferase inh: inactive; NPR1 antag: -23.7%[70.6 µM]; 3T3 cytotox: 89.1µM*; HEK293 tox: inconclusive

Results for COc1ccccc1-c1cnc(Nc2cncnc2)c2c1CCO2 ?
Luciferase inh: inactive; NPR1 antag: 0.8%[70.6 µM]; 3T3 cytotox: inconclusive; HEK293 tox: inconclusive

What do the screens show for `CCN1CCN(C(=O)c2ccc3oc(-c4ccnc(Cl)c4)nc3c2)CC1`?
3T3 cytotox: 3.1%[138 µM]; HEK293 tox: -10.6%[172 µM]

How did COc1cccc(C(=O)Nc2ccc3c(c2)CN(Cc2cccc(OC)c2OC)C(=O)CO3)c1 do in these assays?
Luciferase inh: inconclusive; NPR1 antag: -2.4%; 3T3 cytotox: -24.3%; HEK293 tox: 44.7µM*

How did Cc1ccc(Nc2ccnc(N3CCC(NC(=O)Cc4cccc(Cl)c4)CC3)n2)cc1 do in these assays?
3T3 cytotox: 17.8µM*; HEK293 tox: 25.1µM*

How did CN1C(=O)[C@@H]2C[C@@H](CN2C2CCCC2)Oc2ccccc21 do in these assays?
Luciferase inh: inactive; NPR1 antag: -2.0%[70.6 µM]; 3T3 cytotox: inconclusive; HEK293 tox: inconclusive

What do the screens show for `O=C1COc2ccc(OCC3CC3)nc2CN1Cc1ccc(C(F)(F)F)cc1`?
Luciferase inh: inactive; NPR1 antag: -9.1%[70.6 µM]; 3T3 cytotox: 79.4µM*; HEK293 tox: 79.4µM*

How did CC(C)CC(=O)N1CCC(N2C(=O)C3(CCCC3)C2c2ccccc2)CC1 (centres undefined) do in these assays?
Luciferase inh: inactive; NPR1 antag: -3.2%; 3T3 cytotox: 44.7µM*; HEK293 tox: inconclusive

Results for COc1ccc(NC(=O)N2C[C@@H](F)C[C@H]2C(=O)N2CCc3ccccc3C2)cc1 ?
3T3 cytotox: -9.8%; HEK293 tox: 2.2%

Results for COC(=O)[C@H](Cc1ccc(OC)cc1)NC(=O)[C@H]1CN(C(C)=O)CCN1S(=O)(=O)c1ccccc1 ?
Luciferase inh: inactive; NPR1 antag: 3.0%; 3T3 cytotox: 44.7µM*; HEK293 tox: inactive

What do the screens show for `COc1ccc(NC(=O)C2CCc3nnc(C4CCN(C(C)=O)CC4)n32)cc1` (centres undefined)?
3T3 cytotox: -17.3%[138 µM]; HEK293 tox: -18.8%[172 µM]

What do the screens show for `Cn1ncc2c(C(=O)NCCc3ccc(Cl)cc3)cc(-c3ccccc3C(F)(F)F)nc21`?
3T3 cytotox: 31.6µM*; HEK293 tox: 39.8µM*

What do the screens show for `CSc1ccc(-c2ccc3c(c2)C(=O)N2CC[C@H](NC(=O)C4CCCC4)[C@H]2C(=O)N3)cc1`?
Luciferase inh: inconclusive; NPR1 antag: -10.7%; 3T3 cytotox: inconclusive; HEK293 tox: inconclusive
